In PubChem BioAssay AID504408 (Broad Institute, 2011):
Among all 300,000 compounds or so, about 5,200 (1.7%) were called active.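 How the source made its calls: active means mean replicate activation of at least 50% with a set share of replicates each reaching 50%; inconclusive means only one of those two conditions met; inactive means mean below 50% and too few replicates reaching it.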 Only a selection was taken, and actives are over-represented in it overall.

test: HSF-1 response element luciferase induction – NIH3T3-HGL cells, MG132 stress, luminescence, single point, primary screen (AID 504408); conditions: NIH3T3-HGL HSF-1 luciferase reporter, MG132, 8 h; at 9 µM; stronger effect = higher value; 100% = twice DMSO control signal;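 further: 0% = median of the neutral control wells and 100% = twice that signal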

SMILES	activation
CCN(c1cccc(C)c1)S(=O)(=O)c1ccc(-c2coc(C)n2)cc1	-1.05% (inactive)
COc1ccc(-c2csc(-c3cccs3)n2)cc1OC	19.1% (inactive)
N#Cc1cccc(NC(=O)COC(=O)c2ccccc2C(=O)c2ccc(Cl)c([N+](=O)[O-])c2)c1	241% (active)
CCOC(=O)c1c(-c2ccc(C)cc2)csc1/N=C(\C)C1=C(O)c2ccccc2C1=O	9.57% (inactive)
COc1cccc(N2CC(C(=O)NCc3n[nH]c(=O)c4ccccc34)CC2=O)c1 (stereo not given)	8.81% (inactive)
COc1ccccc1-n1nnnc1S(=O)(=O)Cc1ccc(Cl)cc1	235% (active)
Clc1ccc(COn2c(-c3ccc(Cl)cc3Cl)nc3ncccc32)cc1	-4.74% (inactive)
O=C(Nc1ccccc1)Nc1ccccc1C(=O)NCc1ccco1	25.4% (inactive)
CCOC(=O)c1ccc(CS(=O)c2ccc(Cl)cc2)o1 (stereo not given)	8.33% (inactive)
O=C(Nc1cccc2ncccc12)c1ccc(-c2ccc(Cl)cc2Cl)o1	38.2% (inactive)
Cc1cccc(NC(=O)c2sc(-c3ccccc3)nc2-c2ccc([N+](=O)[O-])cc2)c1	-61.8% (inactive)
C=CCOc1cccc(C2C(C(=O)c3ccc(C)o3)=C(O)C(=O)N2c2nnc(C)s2)c1 (stereo not given)	-4.03% (inactive)
Cc1ccc(N2CC(C(=O)N3CCC4(CC3)CC(=O)c3ccccc3O4)CC2=O)cc1C (stereo not given)	-2.34% (inactive)
CCN1C(=O)[C@@H]2[C@@H](c3ccc(-c4ccc(OC)cc4)c(OC)c3)N3CCC[C@@]3(C(=O)OC)[C@@H]2C1=O	14.7% (inactive)
Cc1cccc(NC(=S)NC(=O)c2ccc(Br)o2)c1	78.6% (active)
Cc1ccc(-c2cc(C(=O)N/N=C/C=C/c3ccco3)c3ccccc3n2)cc1C	-41.2% (inactive)
CCOC(=O)/C=C/C(=O)OCC(=O)NC(c1ccccc1)c1ccccc1	177% (active)
COc1ccc(C(=O)Nc2ccnn2C2CCN(Cc3ccncc3)CC2)cc1	0.31% (inactive)
Fc1ccc(-c2csc(-c3ccc(C4SCCS4)cc3)n2)cc1F	23.4% (inactive)
CCCn1c(C)cc(-c2csc(NC(=O)CCc3nc4ccccc4c(=O)[nH]3)n2)c1C	-8.73% (inactive)
Oc1c(C(c2ccccn2)N2CCOCC2)ccc2cccnc12 (stereo not given)	73.3% (active)
O=C(CNC(=O)c1ccccc1Br)NCCSc1ccc(Br)cc1	8.99% (inactive)
COc1ccc(CC(=O)N/N=C/c2cc([N+](=O)[O-])cc(Br)c2O)cc1	-6.91% (inactive)

SMILES	activation
Cc1cccc(NC(=O)c2cc([N+](=O)[O-])ccc2N2CCN(C)CC2)c1	13.9% (inactive)
CCOc1ccc(N=C2SC(C(=O)O)CC(=O)N2C)cc1 (stereo not given)	-0.001% (inactive)
Cc1ccccc1Nc1nc(N)nc(CSc2ccccc2)n1	118% (active)
CCCc1cc(C(=O)Nc2ccc(Cl)cn2)cs1	43.8% (inactive)
CC(C)OC(=O)c1ccc(COc2ccc3ccc(=O)oc3c2)o1	65.7% (active)
CCOC(=O)C1=C(c2ccccc2)NC(=O)NC1c1cc(OCC)c(O)c([N+](=O)[O-])c1 (stereo not given)	29.6% (inactive)
Cc1nn(-c2ccccc2)c(Cl)c1/C=N/NC(=O)c1nn(C)cc1[N+](=O)[O-]	125% (active)
CCN(CC(=O)Nc1c(F)cccc1F)C(=O)C1CCC1	-4.88% (inactive)
CC(=O)Nc1ccc(N2C(=O)C3C4CC(=O)C(c5ccccc54)C3C2=O)cc1 (stereo not given)	63.1% (active)
COCCOC(=O)C1=C(C)N=c2s/c(=C\c3cccs3)c(=O)n2C1c1cccs1 (stereo not given)	20% (inactive)
Cc1ccc(-c2cn3cc([N+](=O)[O-])ccc3n2)cc1	29.6% (inactive)
CCCn1nc(C(=O)NNC(=O)CCOc2ccccc2OCC)c2ccccc2c1=O	2.86% (inactive)
Cc1cc2nc3n(c2cc1C)CC1CC(C(=O)NCCC(C)C)N(C)C31 (stereo not given)	11.4% (inactive)
CCOC(=O)C1=C(c2ccc(OC)cc2)C(=O)c2ccccc2C1=O	82.9% (active)
CC(C)(C)N1C(=O)[C@H]2[C@@H](c3ccc(Br)cc3)N3C(=O)N(c4cccc(Cl)c4)C(=O)[C@@]3(C)[C@H]2C1=O	-6% (inactive)
O=C1CN(c2nc(-c3ccccc3)c3cc(Br)ccc3n2)c2ccccc2N1	-21.4% (inactive)
COc1cccc(N(CC(=O)N2CCc3ccccc3C2)S(C)(=O)=O)c1	69.4% (active)
CCOc1ccc(CCNC(=O)COC(=O)CCS(=O)(=O)c2ccc(C)cc2)cc1OCC	1.98% (inactive)
O=C1CCCN1C(=O)COc1ccc([N+](=O)[O-])cc1	-3.27% (inactive)
CN(C(=O)COC(=O)c1ccc(Br)o1)c1c(N)n(Cc2ccccc2)c(=O)[nH]c1=O	5.07% (inactive)
Cc1c(C(=O)NCc2ccccc2)cnn1-c1ccccc1	2.05% (inactive)
c1c2c(cc3sc(N4CCCCC4)nc13)OCCO2	-56.8% (inactive)
COc1cc2c(cc1OC)C(Cc1cc(OC)c(OC)cc1[N+](=O)[O-])=NCC2	-5.53% (inactive)

SMILES	activation
Cn1c(CCN2CCCCCC2)nc2cc(NC(=O)Nc3ccccc3)ccc21	276% (active)
CCN(CC(=O)Nc1c(F)cccc1F)C(=O)c1ccc(Sc2nncn2C)c([N+](=O)[O-])c1	-3.26% (inactive)
O=C1CCc2cc(S(=O)(=O)Nc3ccc(C(F)(F)F)cc3)cc3c2N1CC3	15.1% (inactive)
O=C(NCC(c1ccco1)N1CCc2ccccc2C1)c1ccccc1Cl (stereo not given)	6.39% (inactive)
Cc1ccc(O)c(NC(=O)COc2cc(C)ccc2C)c1	76.7% (active)
COc1ccc(-c2c(C#Cc3ccccc3)c3ccccc3n2C)cc1	64.2% (active)
O=C(NC1CCCC1)c1cc(-c2ccccc2)on1	61.2% (active)
Cn1cc([N+](=O)[O-])c(C(=O)Nc2ccc3c(c2)OCCO3)n1	48.7% (inactive)
COc1ccc(-c2cnc(SCCNC(=O)c3ccc4c(c3)OCO4)[nH]2)cc1	9.08% (inactive)
CC(C)(C)c1ccc(C(=O)NCc2ccco2)cc1	-17.1% (inactive)
CCc1nnc(NS(=O)(=O)c2ccc(NC(=O)c3cccc(OC(F)(F)C(F)F)c3)cc2)s1	-15.3% (inactive)
COc1ccc(CNC(=O)C(=O)N2CCC3(CC2)OCCN3S(=O)(=O)c2ccc(C)cc2)cc1	2.08% (inactive)
COCCCn1c(SCC(=O)Nc2oc(C)c3c(C)n[nH]c(=O)c23)nc2sc3c(c2c1=O)CCC3	0.458% (inactive)
COc1ccccc1NC(=O)CCCc1c[nH]c2ccccc12	-2.42% (inactive)
Cc1ccc(S(=O)(=O)NC(C)C(=O)NCc2ccc(Cl)cc2)cc1 (stereo not given)	0.844% (inactive)
O=C(NCc1ccc2c(c1)OCO2)c1c(O)nc2sccn2c1=O	14.5% (inactive)
O=C(COC(=O)c1ncc(Cl)c(Cl)c1Cl)NCc1cccs1	-3.74% (inactive)
N#CC(=C1CCCC1)c1nc(-c2ccc(Cl)cc2)cs1	62.5% (active)
CSc1ccc(/C=N\NC(=O)COc2ccc(Cl)cc2Br)cc1	0.476% (inactive)
COc1ccc(NS(=O)(=O)c2ccc(C)c(C(=O)NNC(=O)c3csc(N4CCOCC4)n3)c2)cc1	4.38% (inactive)
CCCCN(C1CCS(=O)(=O)C1)S(=O)(=O)c1ccc(C(C)C)cc1 (stereo not given)	0.442% (inactive)
O=C(c1ccncc1)N1CCN(c2ccc3ccccc3n2)CC1	-4.23% (inactive)
CCc1noc(C)c1C(=O)NNC(=O)c1ccc(F)cc1	7.94% (inactive)

SMILES	activation
CC(C)(C)c1ccc(C(=O)NCCn2c(N)c(C#N)c3nc4ccccc4nc32)cc1	27.2% (inactive)
COc1ccc(C2=NOC(Cn3nc(C(=O)NCc4ccc5c(c4)OCO5)cc3-c3ccccc3)C2)cc1 (stereo not given)	7.07% (inactive)
COC(=O)c1ccc(COc2ccc(C#N)cc2)o1	10.5% (inactive)
Cc1ccc(C(=O)Nc2nc3ccc(Cl)cc3s2)o1	44.3% (inactive)
COc1ccc2oc(C(=O)NCc3ccco3)c(C)c2c1	6.69% (inactive)
Cc1ccc(-c2nnn(CC(=O)N(Cc3ccco3)C(C(=O)NC(C)(C)C)c3ccncc3)n2)o1 (stereo not given)	10.4% (inactive)
COc1ccccc1N1N=C(c2cccs2)CC1c1ccccc1 (stereo not given)	9.62% (inactive)
Cc1ccc(CSc2nc3[nH]ncc3c(=O)[nH]2)cc1	87.9% (active)
CCC(C)c1ccccc1N1CC(C(=O)N2CCN(S(=O)(=O)c3ccc(F)cc3)CC2)CC1=O (stereo not given)	7.61% (inactive)
COc1ccc(/C=N/NC(=O)c2cc(-c3cccc(C)c3)nc3ccccc23)cc1O	11.4% (inactive)
CCOC(=O)N1CCN(Cc2nc3cc(NC(C)=O)ccc3n2C)CC1	-12.5% (inactive)
COc1ccc(/C=C/C(=O)OCC(=O)Nc2cccc(Oc3ccccc3)c2)c(OC)c1	35.6% (inactive)
CNC(=O)c1ccc(NC(=O)c2cccc(C(F)(F)F)c2)cc1	9.95% (inactive)
CCOc1ccc(NC(=O)CN(C)C(=O)c2c(C)noc2C)cc1OCC	8.14% (inactive)
CC(=O)Nc1ccc(C(=O)Nc2cccc(S(=O)(=O)NC3=NCCC3)c2)cc1	-9.72% (inactive)
Nc1cc(N)nc(SCc2ccc(Cl)cc2)n1	-15.7% (inactive)
COc1ccc(S(=O)(=O)NCCCc2ccccc2)cc1	-30.2% (inactive)
O=C(NC(=S)N1CCCCC1c1cccnc1)c1ccccc1 (stereo not given)	4.49% (inactive)
Cn1cccc1C(=O)NNC(=O)COc1ccc(Br)cc1	1.2% (inactive)
CCN(C(=O)CSc1nnc(-c2ccc(OC(F)F)cc2)n1N)C1CCS(=O)(=O)C1 (stereo not given)	-15.1% (inactive)
FC(F)Oc1ccc(NC(=S)NCc2ccco2)cc1Cl	7.43% (inactive)
